# Assay outcomes deposited in PubChem BioAssay by Broad Institute.
# HSF-1 act: HSF-1 activators, primary screen, NIH3T3-HGL cells, MG132 stress, luminescence, single point; AID 504408, 2011; NIH3T3-HGL HSF-1 luciferase reporter, 8 h; 100% = twice DMSO control signal; activation, % at 9 µM; 300,000 tested, 1.7% active;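 active means mean replicate activation of at least 50% with a set share of replicates each reaching 50%; inconclusive means only one of those two conditions met; inactive means mean below 50% and too few replicates reaching it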;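 further: 0% = median of the neutral control wells and 100% = twice that signal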
# Wnt bcat act: Wnt/beta-catenin pathway activators, primary screen, cell-based, plate reader, single point. Wnt/beta-catenin reporter cell assay, activator. activation, % at 9.35 µM. 300,000 tested, 1.2% active. AID 743398, 2014; in the data active means activation above about 30%, passing the limit was not always enough; inconclusive means no clear call, values can overlap the other calls;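 further: 0% = neutral control wells and 100% = positive control wells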
# HSF1 inhib: HSF1 inhibitors in luciferase reporter cells, primary screen, cell-based, NIH3T3, luminescence. NIH3T3-HGL HSE-luciferase, MG132-induced, luminescence 8 h; hits give low values. activity change, negative = inhibition, % at 7.5 µM (by protocol). 300,000 tested, 0.77% active. AID 2098, 2009;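 active means more than half of replicate wells show activity change below -50%, luminescence cut by over half; inconclusive means some wells, but at most half, below -50%; inactive means no replicate well below -50%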;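 further: luciferase reports HSF-1 transcriptional activity via heat shock element; 0% = median of DMSO wells and -100% = zero luminescence signal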
# esBAF inh: Bmi1 luciferase reporter increase in mESCs, primary screen, esBAF inhibitor project, mouse ES cells, Bmi1 luciferase knock-in, single point. 350,000 tested, 2% active. reporter increase, % at 12.5 µM. AID 602393, 2012. 24 h; 100% = twice the neutral-well signal; in the data active means activation above about 40%; inconclusive means no clear call, values can overlap the other calls;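 further: 0% = median of the plate's neutral control wells and 100% = double that signal; a rise in the Bmi1 reporter signal indicates esBAF inhibition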
# MITF TRPM1 HTS: activators of MITF-driven TRPM1 promoter reporter, primary screen, cell-based, SK-MEL-5, luciferase, single point; SK-MEL-5 TRPM1-promoter luciferase, 24 h; % of positive control, neutral wells = 0; AID 588334, 2011; 300,000 tested, 0.75% active; activation, % at 12.5 µM;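 active means mean activation of at least 80% with every replicate also reaching 80%; inconclusive means mean reaches 80% but some replicate falls short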;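 further: 0% = neutral control wells and 100% = parthenolide positive control wells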
# Numbers without * were called inactive; ? = inconclusive; / = no result given. Shown are actives, neighbours in structure and some others; about 3.8% of the full set was active somewhere.
SMILES,HSF-1 act,Wnt bcat act,HSF1 inhib,esBAF inh,MITF TRPM1 HTS
CC(C(=O)NC1CC(C)(C)NC(C)(C)C1)c1ccc([N+](=O)[O-])cc1 (stereo not given),-62,9,-59*,/,-1
CCN(CC)CC(=O)NC1CC(C)(C)Cc2c1cnn2-c1ccc(F)cc1 (stereo not given),-6,9,0,0,-5
CCCNC(=O)N(C)C[C@H]1Oc2cc(C#CCC(C)C)ccc2S(=O)(=O)N([C@H](C)CO)C[C@H]1C,/,/,/,2,/
O=C(NCCc1ccccc1)c1c[nH]c2c(F)cccc2c1=O,5,4,11,38,/
CNC[C@H]1Oc2ccc(NS(=O)(=O)c3ccccc3)cc2C(=O)N([C@@H](C)CO)C[C@@H]1C,/,/,/,1,/
Cc1ccc(Nc2nc(N)nc(COC(=O)C3=COCCO3)n2)cc1,/,?,/,37,95*
O=C(/C=C/c1ccco1)NC(=S)Nc1ccccn1,58*,42*,27,46*,/
C[C@@H]1CN([C@@H](C)CO)C(=O)Cc2cc(NS(=O)(=O)c3cn(C)cn3)ccc2O[C@@H]1CN(C)S(=O)(=O)c1ccc(F)cc1,/,/,/,-8,/
C[C@H]1CN([C@@H](C)CO)C(=O)c2cc(NC(=O)Cc3cn(C)c4ccccc34)ccc2O[C@@H]1CN(C)C(=O)Nc1ccc2c(c1)OCO2,/,/,/,7,/
COc1ccc(-c2sc3ccc(N4CCOCC4)cc3c2-c2ccc(O)cc2)cc1,/,-1,/,7,-9
CN(C)C(=O)C[C@H]1C=C[C@@H](NC(=O)NC2CCCC2)[C@@H](CO)O1,/,/,/,-2,/
Cc1nc2ccccc2cc1C(=O)N/N=C/c1cccc([N+](=O)[O-])c1,2,-5,-1,/,4
Fc1ccc(-c2ccc(Nc3cccc(F)c3)nn2)cc1,-19,6,-7,52*,69
C[C@H]1CCCCO[C@H](CN(C)C(=O)Nc2ccccc2)[C@@H](C)CN([C@@H](C)CO)C(=O)c2cc(NC(=O)c3ccccc3)ccc2O1,/,/,/,-2,/
Cc1cc2c(c(=O)n1C)C(Cc1ccccc1)C(C#N)=C(N)O2 (stereo not given),-4,3,-1,50*,/
O=C(O)c1ccccc1C=NNc1ccc([N+](=O)[O-])cn1,/,3,/,1,1
Cc1ccc(C(=O)Oc2oc(-c3ccccc3)nc2C=Nc2ccc(N(C)C)cc2)cc1,144*,6,89,/,0
O=C(CCl)Nc1ccccc1C(=O)c1ccccc1,-95,0,-95*,/,-14
c1ccc(C2=NNC(=NCc3ccc4c(c3)OCO4)SC2)cc1,6,/,10,/,32
COc1ccc(NC(=O)N(C)C[C@@H]2OCCCC[C@@H](C)Oc3ccc(NS(=O)(=O)c4cccs4)cc3C(=O)N([C@@H](C)CO)C[C@H]2C)cc1,/,/,/,3,/
CCn1c(SCC(=O)Nc2ccccc2F)nnc1-c1cnccn1,18,1,2,-4,11
CCOc1ccc(NC(=O)c2ccc3nccnc3c2)cc1,2,/,8,/,89*
CCc1ccc(C(=O)c2cncc(Br)c2)cc1,8,20,-7,46*,63
CC(NCC(=O)NCCc1ccc(S(N)(=O)=O)cc1)c1ccc(F)cc1 (stereo not given),52*,3,8,1,-15
O=C(N/N=C/C=C\c1ccco1)c1ccccn1,62*,11,33,/,32
SMILES,HSF-1 act,Wnt bcat act,HSF1 inhib,esBAF inh,MITF TRPM1 HTS
CCOc1ccccc1CNC(=O)c1cn(C)c(=O)c2c1c1ccccc1n2C,-3,47*,2,-7,-5
CCOC(=O)c1sc2nc3c(cc2c1N)COC(C)(C)C3,/,53*,/,/,?
CCn1nc(C(=O)N2CCN(Cc3nc4ccccc4s3)CC2)c2ccccc2c1=O,/,-2,/,53*,35
Cc1cnc(NC(=O)COc2ccccc2)s1,61*,58*,27,22,/
Clc1ccc(Oc2nnnn2-c2ccccc2)cc1,4,-1,9,/,13
C[C@H](CO)N1C[C@H](C)[C@@H](CN(C)C(=O)Nc2ccc3c(c2)OCO3)Oc2ccc(NS(=O)(=O)c3cccs3)cc2CC1=O,/,/,/,5,/
COc1cc(OC)c(C2CC(=O)N3CN(c4ccc(C)cc4)CSC3=C2C#N)cc1OC (stereo not given),16,38*,3,36,56
CCCc1cn(CC[C@@H]2CC[C@@H](NS(=O)(=O)c3ccccc3Cl)[C@H](CO)O2)nn1,/,/,/,8,/
Oc1ccc(C2C(c3ccccc3)=NN=C(c3ccc(Cl)cc3)N2O)c(O)c1 (stereo not given),21,3,20,46*,19
CCS(=O)(=O)Nc1ccc2c(c1)C(=O)N(C)C[C@H](OC)[C@@H](C)CN(C)[C@H](C)CO2,/,/,/,2,/
O=C(Cc1ccccc1)NN=Cc1ccccc1,/,3,/,7,17
CO[C@H]1CN(C)C(=O)c2cc(NS(=O)(=O)c3cn(C)cn3)ccc2OC[C@H](C)N(CC2CC2)C[C@@H]1C,/,/,/,-3,/
O=c1oc(-c2ccc(Br)cc2)nc2ccccc12,19,8,17,46*,5
COc1ccc(NC(=O)Nc2ccc3c(c2)C(=O)N([C@H](C)CO)C[C@@H](C)[C@H](CN(C)S(=O)(=O)c2ccccc2)OCCCC[C@@H](C)O3)cc1,/,/,/,9,/
C[C@@H](NC(=O)C[C@H]1CC[C@H](NC(=O)CN2CCOCC2)[C@@H](CO)O1)c1ccccc1,/,/,/,6,/
CN(C)C(=O)c1ccc2c(c1[N+](=O)[O-])C(=O)c1ccccc1C2=O,21,14,14,/,13
Cc1csc(NC(=O)c2nc3nc(C)cc(C)n3n2)n1,61*,/,18,-14,12
CCOC(=O)c1cnc(-c2ccccc2)nc1N(C)C,16,/,13,75*,31
CC1CCN(CCc2nc3cc(NC(=O)Nc4ccccc4)ccc3n2C)CC1,177*,22,153,44*,/
C[C@@H](NC(=O)[C@H]1[C@H](CO)[C@H]2Cn3c(cccc3=O)[C@H]2N1CC1CC1)c1ccccc1,/,/,/,1,/
CCCNC(=O)Nc1ccc2c(c1)C(=O)N(C)C[C@@H](OC)[C@@H](C)CN(CC1CCCC1)[C@H](C)CO2,/,/,/,-4,/
CCCCn1c(N)c(N(Cc2ccccc2OC)C(=O)CC2OC(=O)c3ccccc32)c(=O)[nH]c1=O (stereo not given),-2,32*,-1,7,5
CCC(=O)CCC(=O)c1ccc2ccccc2c1,-70,13,-58*,/,41
Cc1nc(Nc2ccccc2)sc1-c1ccccc1,59*,44*,46,/,58
O=C(N/N=C/c1cc(Br)c(Br)o1)c1ccc2c(c1)OCCO2,-28,37*,-22,58*,/
CC12COC3(C(=O)Nc4ccc5ccccc5c4)CC1CCC32C (stereo not given),62*,7,31,/,32
CC(=O)c1ccc(NC(=S)Nc2cccc3ccccc23)cc1,-72,8,-67*,5,-1
O=C(CN1CCN(Cc2ccccc2Cl)CC1)N/N=C/C=C/c1ccco1,39,2,8,-5,/
Oc1ccccc1C=NNC(=S)NC1CC2C=CC1C2 (stereo not given),/,-3,/,70*,/
C=CCNCCOCCSc1ccc(Cl)cc1,52*,-8,21,/,-3
